Experimental data published in the supplement of paper PMC10849652.
Targets with a hit are over-represented here; the source holds about 7,900 in all. About 0.6% of all pairs of compound and target were hits.

What was measured:
Assay in all cases: log2 fold change, soluble protein after heating vs DMSO (PISA); higher = thermal stabilisation; K562 cells, 10 uM, 30 min; active = over 0.2 and 3.5 SD of the protein, either way, in both replicates (recomputed)
[1] = compound: C#Cc1cccc(Nc2ncnc3cc(OCCOC)c(OCCOC)cc23)c1 [erlotinib]
How it was run: (§1)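 Thermal stability values are relative to control samples and come from duplicates. They are expressed as log2 fold changes. For measurement, K562 cells (2×10^6 cells/mL) received 10 μM compound for 30 min, and aliquots were heated for 3 min over 48°C-58°C, pooled, and extracted at 4°C in PBS with 0.5% NP-40. Soluble protein, the supernatant after 21,000xg for 90 min, was quantified by TMTpro 16plex LC-MS/MS with equalised channel sums.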

[2] = compound: C/C(=N\NC(=O)C1=CC(=CC=C1)S(=O)(=O)N2CCOCC2)/C3=C(C=CC(=C3)Cl)O
How it was run: as §1

[3] = compound: C1=CC(=C(C=C1Cl)C2=NC3=NC=CN=C3C(=N2)NC4=CC=NC=C4)F
How it was run: as §1

[4] = compound: C1=CC(=CC=C1C2=NC3=C(N2)C=C(C=C3)C(=O)N)OC4=CC=C(C=C4)Cl
How it was run: as §1

[5] = compound: C1=CC2=C(C=CC(=C2)/C=C\3/C(=O)NC(=NCC4=CC=CS4)S3)N=C1
How it was run: as §1

[6] = compound: C1=CC2=NC=CN=C2C=C1/C=C/3\C(=O)NC(=O)S3
How it was run: as §1

[7] = compound: C1=CC=C(C=C1)C2=NC(=C(N2)C3=CC=NC=C3)C4=CC(=C(C=C4)Cl)O
How it was run: as §1

[8] = compound: C1=CC=C2C(=C1)C3=NNC4=CC=CC(=C43)C2=O
How it was run: as §1

[9] = compound: C1CCN(C1)C(=O)NC2=CC=CC(=C2)NC3=NC=C(C(=N3)NCCC4=CN=CN4)Br
How it was run: as §1

[10] = compound: C1CN(CCC1(CC2=CC=C(C=C2)Cl)N)C3=NC=NC4=C3C=CN4
How it was run: as §1

[11] = compound: C1COCCN1CCN2C3=CC=CC=C3N=C2NC(=O)C4=CC(=CC=C4)[N+](=O)[O-] [IRAK-1-4 Inhibitor I]
How it was run: as §1

[12] = compound: C=CC(=O)N1CCC[C@@H](n2nc(-c3ccc(Oc4ccccc4)cc3)c3c(N)ncnc32)C1 [ibrutinib]
How it was run: as §1

[13] = compound: CC(=O)c1cnc2ccc(-c3cc(Cl)c(O)c(Cl)c3)nc2c1N[C@H]1CC[C@H](CN(C)C)CC1
How it was run: as §1

[14] = compound: CC(C)(C)Cn1c(N)nc2ccc(-c3[nH]c(C(C)(C)C)nc3-c3ccc(F)cc3)nc21 [ralimetinib]
How it was run: as §1

[15] = compound: CC(C)(O)CC(=O)NCCn1ccc2ncnc(Nc3ccc(Oc4cccc(C(F)(F)F)c4)c(Cl)c3)c21
How it was run: as §1

[16] = compound: CC(C)C1=C2N=C(C=C(N2N=C1)NCC3=CC=CC=C3)NCCCCCCN
How it was run: as §1

[17] = compound: CC(C)C[C@@H](C=O)NC(=O)[C@H](CC(C)C)NC(=O)[C@H](CC(C)C)NC(=O)OCc1ccccc1
How it was run: as §1

[18] = compound: CC(C)N(C[C@H]1O[C@@H](n2cnc3c(N)ncnc32)[C@H](O)[C@@H]1O)[C@H]1C[C@@H](CCc2nc3cc(C(C)(C)C)ccc3[nH]2)C1 [pinometostat]
How it was run: as §1

[19] = compound: CC1=C(C(CC(=O)N1)C2=CC=C(C=C2)C(F)(F)F)C(=O)NC3=C(C=C4C(=C3)C=NN4)F
How it was run: as §1

[20] = compound: CC1=C(C2=C(C=C1)C(=O)C3=CC=CC=C3N2CCCN)C
How it was run: as §1

Measured: log2 fold change

PTDSS1 (UniProt P48651)
active: [16] -0.585
inactive: [1] -0.076 | [2] -0.12 | [3] -0.099 | [4] 0.045 | [5] -0.031 | [6] -0.114 | [7] 0.03 | [8] 0.041 | [9] 0.016 | [10] -0.058 | [11] -0.146 | [12] 0.118 | [13] 0.021 | [14] 0.029 | [15] -0.023 | [17] 0.061 | [18] 0.212 | [19] 0.093 | [20] 0.035

PPP2R5E (UniProt Q16537)
Sequence of UniProt Q16537 (Q16537 whole entry, looked up): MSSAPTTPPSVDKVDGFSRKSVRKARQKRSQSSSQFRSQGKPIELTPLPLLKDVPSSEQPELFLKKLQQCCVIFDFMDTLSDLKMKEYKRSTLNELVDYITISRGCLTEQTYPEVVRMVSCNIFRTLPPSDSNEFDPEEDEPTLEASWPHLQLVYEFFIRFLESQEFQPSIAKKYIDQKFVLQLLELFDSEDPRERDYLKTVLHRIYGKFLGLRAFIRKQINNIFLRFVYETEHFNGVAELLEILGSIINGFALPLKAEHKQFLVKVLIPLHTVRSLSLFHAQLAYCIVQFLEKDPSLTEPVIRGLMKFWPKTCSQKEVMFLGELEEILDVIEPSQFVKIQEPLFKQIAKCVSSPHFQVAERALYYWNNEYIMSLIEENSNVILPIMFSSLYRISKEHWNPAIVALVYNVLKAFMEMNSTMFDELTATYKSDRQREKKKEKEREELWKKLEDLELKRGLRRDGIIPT
inactive: [1] 0.017 | [2] 0.096 | [3] 0.005 | [4] -0.061 | [5] -0.007 | [6] 0 | [7] 0.075 | [8] 0.054 | [9] -0.013 | [10] 0.056 | [11] -0.01 | [12] -0.001 | [13] -0.033 | [14] -0.029 | [15] -0.046 | [16] -0.144 | [17] 0.019 | [18] 0.015 | [19] 0.028 | [20] 0.136

PLCB3 (UniProt Q01970)
inactive: [1] -0.004 | [2] 0.028 | [3] 0.005 | [4] 0.023 | [5] 0.054 | [6] 0.016 | [7] -0.011 | [8] 0.034 | [9] -0.057 | [10] -0.07 | [11] -0.013 | [12] -0.026 | [13] -0.017 | [14] 0.014 | [15] -0.064 | [16] -0.138 | [17] -0.003 | [18] 0.01 | [19] -0.022 | [20] 0.004

PRPF38B (UniProt Q5VTL8)
active: [13] -0.646
inactive: [1] -0.016 | [2] 0.022 | [3] -0.049 | [4] 0.082 | [5] -0.184 | [6] -0.085 | [7] -0.027 | [8] -0.146 | [9] -0.018 | [10] -0.054 | [11] -0.158 | [12] -0.005 | [14] -0.025 | [15] 0.045 | [16] -0.06 | [17] 0.03 | [18] -0.029 | [19] -0.007 | [20] 0.159

POTEI (UniProt P0CG38)
Sequence of UniProt P0CG38 (P0CG38 whole entry, looked up): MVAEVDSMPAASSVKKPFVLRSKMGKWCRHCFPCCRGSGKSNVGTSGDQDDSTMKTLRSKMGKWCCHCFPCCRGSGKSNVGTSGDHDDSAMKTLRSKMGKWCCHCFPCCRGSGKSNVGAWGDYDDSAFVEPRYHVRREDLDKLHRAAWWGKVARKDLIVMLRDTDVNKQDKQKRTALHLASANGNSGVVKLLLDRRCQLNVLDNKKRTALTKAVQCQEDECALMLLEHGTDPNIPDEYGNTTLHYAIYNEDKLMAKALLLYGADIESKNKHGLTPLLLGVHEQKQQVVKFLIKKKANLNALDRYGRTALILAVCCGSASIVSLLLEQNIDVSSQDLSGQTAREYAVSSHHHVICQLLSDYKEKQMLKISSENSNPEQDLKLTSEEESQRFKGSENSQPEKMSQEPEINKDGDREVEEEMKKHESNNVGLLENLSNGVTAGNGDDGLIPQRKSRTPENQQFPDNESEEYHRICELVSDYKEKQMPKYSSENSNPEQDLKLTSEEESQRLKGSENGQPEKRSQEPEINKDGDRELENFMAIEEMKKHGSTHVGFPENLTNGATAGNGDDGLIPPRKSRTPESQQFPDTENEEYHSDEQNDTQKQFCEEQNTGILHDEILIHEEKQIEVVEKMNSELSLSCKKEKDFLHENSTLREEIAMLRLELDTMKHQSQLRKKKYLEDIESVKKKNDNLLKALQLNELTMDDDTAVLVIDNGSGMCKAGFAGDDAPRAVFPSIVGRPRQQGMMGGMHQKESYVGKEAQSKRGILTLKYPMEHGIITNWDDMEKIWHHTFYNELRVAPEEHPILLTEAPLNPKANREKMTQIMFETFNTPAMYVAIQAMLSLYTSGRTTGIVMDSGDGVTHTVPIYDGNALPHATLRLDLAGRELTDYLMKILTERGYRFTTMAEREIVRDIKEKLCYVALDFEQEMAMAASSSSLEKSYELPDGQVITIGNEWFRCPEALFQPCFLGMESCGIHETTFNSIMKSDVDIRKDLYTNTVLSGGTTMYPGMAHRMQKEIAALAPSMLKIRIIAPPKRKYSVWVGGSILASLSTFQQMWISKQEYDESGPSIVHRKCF
inactive: [1] 0.023 | [2] 0.007 | [3] -0.009 | [4] 0.011 | [5] -0.037 | [6] -0.052 | [7] 0.045 | [8] 0.038 | [9] -0.003 | [10] 0.046 | [11] -0.176 | [12] 0.046 | [13] 0.052 | [14] 0.003 | [15] 0.015 | [16] 0.059 | [17] -0.025 | [18] -0.179 | [19] 0.021 | [20] 0.012

PCBP2 isoform 3 (UniProt Q15366)
inactive: [1] -0.01 | [2] 0.087 | [3] 0.038 | [4] -0.039 | [5] 0.019 | [6] 0.025 | [7] 0.063 | [8] 0.017 | [9] -0.039 | [10] 0.01 | [11] -0.065 | [12] -0.048 | [13] -0.056 | [14] 0.017 | [15] -0.067 | [16] -0.211 | [17] -0.029 | [18] -0.049 | [19] -0.013 | [20] 0.025

PRMT7 (UniProt Q9NVM4)
inactive: [1] 0.093 | [2] 0.132 | [3] 0.064 | [4] -0.017 | [5] 0.142 | [6] 0.018 | [7] -0.109 | [8] -0.039 | [9] 0.031 | [10] -0.031 | [11] 0.044 | [12] -0.061 | [13] -0.004 | [14] -0.005 | [15] 0.048 | [17] -0.033 | [18] 0.074 | [19] -0.022 | [20] -0.065
active: [16] -0.329

PPP2R5C isoform 4 (UniProt Q13362)
Sequence of UniProt Q13362 (Q13362 whole entry, looked up): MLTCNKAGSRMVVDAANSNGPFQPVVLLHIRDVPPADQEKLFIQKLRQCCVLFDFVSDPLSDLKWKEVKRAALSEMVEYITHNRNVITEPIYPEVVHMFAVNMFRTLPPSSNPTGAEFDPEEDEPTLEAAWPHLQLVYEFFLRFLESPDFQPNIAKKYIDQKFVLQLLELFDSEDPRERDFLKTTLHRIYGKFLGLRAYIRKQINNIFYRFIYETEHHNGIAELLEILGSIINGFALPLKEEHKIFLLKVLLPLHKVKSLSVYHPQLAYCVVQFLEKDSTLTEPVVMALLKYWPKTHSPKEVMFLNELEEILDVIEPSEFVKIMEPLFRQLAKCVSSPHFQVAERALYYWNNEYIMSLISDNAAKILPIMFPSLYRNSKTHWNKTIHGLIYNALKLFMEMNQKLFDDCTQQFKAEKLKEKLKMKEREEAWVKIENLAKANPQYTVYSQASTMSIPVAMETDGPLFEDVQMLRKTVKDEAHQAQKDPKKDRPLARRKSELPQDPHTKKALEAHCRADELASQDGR
inactive: [1] 0.036 | [2] -0.022 | [3] 0.218 | [4] -0.025 | [5] -0.039 | [6] -0.004 | [7] -0.029 | [8] -0.015 | [9] 0 | [10] 0.019 | [11] 0.027 | [12] -0.051 | [13] 0.019 | [14] -0.15 | [15] -0.07 | [16] -0.02 | [17] 0.034 | [18] 0.043 | [19] 0.016 | [20] -0.032

PRKACA (UniProt P17612)
inactive: [1] 0.013 | [2] 0.033 | [3] -0.054 | [4] -0.016 | [5] -0.034 | [6] 0.042 | [7] 0.087 | [8] -0.025 | [9] -0.142 | [10] 0.047 | [11] 0.023 | [12] -0.011 | [13] -0.038 | [14] -0.01 | [15] 0.01 | [16] 0.008 | [17] 0.005 | [18] -0.06 | [19] -0.07 | [20] -0.034

PYGB (UniProt P11216)
Sequence of UniProt P11216 (P11216 whole entry, looked up): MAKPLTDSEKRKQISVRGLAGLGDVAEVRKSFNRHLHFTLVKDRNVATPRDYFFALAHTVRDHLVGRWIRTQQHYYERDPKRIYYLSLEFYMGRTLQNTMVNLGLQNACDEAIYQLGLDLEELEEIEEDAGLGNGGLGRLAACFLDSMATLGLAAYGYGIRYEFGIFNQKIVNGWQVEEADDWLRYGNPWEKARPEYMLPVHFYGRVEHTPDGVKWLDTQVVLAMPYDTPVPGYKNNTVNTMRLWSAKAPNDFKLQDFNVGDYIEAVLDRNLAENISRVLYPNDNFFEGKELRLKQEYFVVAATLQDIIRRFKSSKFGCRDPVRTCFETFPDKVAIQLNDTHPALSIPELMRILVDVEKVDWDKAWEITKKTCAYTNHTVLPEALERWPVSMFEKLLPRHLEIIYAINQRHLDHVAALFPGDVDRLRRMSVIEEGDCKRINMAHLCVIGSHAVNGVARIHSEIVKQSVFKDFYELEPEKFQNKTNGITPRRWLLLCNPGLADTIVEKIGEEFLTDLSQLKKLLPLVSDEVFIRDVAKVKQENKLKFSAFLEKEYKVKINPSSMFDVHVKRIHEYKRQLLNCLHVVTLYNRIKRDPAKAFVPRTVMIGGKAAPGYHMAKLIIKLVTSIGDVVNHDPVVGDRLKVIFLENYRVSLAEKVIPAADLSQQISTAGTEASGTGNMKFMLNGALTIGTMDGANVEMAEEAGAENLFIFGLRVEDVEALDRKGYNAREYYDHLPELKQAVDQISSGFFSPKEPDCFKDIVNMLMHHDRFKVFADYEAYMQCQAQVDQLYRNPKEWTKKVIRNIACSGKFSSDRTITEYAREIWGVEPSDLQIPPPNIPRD
inactive: [1] -0.047 | [2] -0.022 | [3] -0.003 | [4] 0.087 | [5] 0.11 | [6] 0.008 | [7] -0.011 | [8] 0.039 | [9] 0.009 | [10] -0.028 | [11] -0.029 | [12] 0.037 | [14] -0.025 | [15] 0.025 | [16] 0.01 | [17] 0.005 | [18] 0.011 | [19] 0.055 | [20] 0.087
active: [13] -0.246

PPIL2 (UniProt Q13356)
inactive: [1] 0.061 | [2] 0.072 | [3] 0.064 | [4] -0.033 | [5] 0.047 | [6] 0.004 | [7] 0.026 | [8] 0.067 | [9] -0.052 | [10] -0.079 | [11] -0.097 | [12] -0.048 | [13] -0.077 | [14] 0 | [15] -0.081 | [16] -0.044 | [17] 0.096 | [18] -0.063 | [19] -0.043 | [20] 0.062

POP1 (UniProt Q99575)
Sequence of UniProt Q99575 (Q99575 whole entry, looked up): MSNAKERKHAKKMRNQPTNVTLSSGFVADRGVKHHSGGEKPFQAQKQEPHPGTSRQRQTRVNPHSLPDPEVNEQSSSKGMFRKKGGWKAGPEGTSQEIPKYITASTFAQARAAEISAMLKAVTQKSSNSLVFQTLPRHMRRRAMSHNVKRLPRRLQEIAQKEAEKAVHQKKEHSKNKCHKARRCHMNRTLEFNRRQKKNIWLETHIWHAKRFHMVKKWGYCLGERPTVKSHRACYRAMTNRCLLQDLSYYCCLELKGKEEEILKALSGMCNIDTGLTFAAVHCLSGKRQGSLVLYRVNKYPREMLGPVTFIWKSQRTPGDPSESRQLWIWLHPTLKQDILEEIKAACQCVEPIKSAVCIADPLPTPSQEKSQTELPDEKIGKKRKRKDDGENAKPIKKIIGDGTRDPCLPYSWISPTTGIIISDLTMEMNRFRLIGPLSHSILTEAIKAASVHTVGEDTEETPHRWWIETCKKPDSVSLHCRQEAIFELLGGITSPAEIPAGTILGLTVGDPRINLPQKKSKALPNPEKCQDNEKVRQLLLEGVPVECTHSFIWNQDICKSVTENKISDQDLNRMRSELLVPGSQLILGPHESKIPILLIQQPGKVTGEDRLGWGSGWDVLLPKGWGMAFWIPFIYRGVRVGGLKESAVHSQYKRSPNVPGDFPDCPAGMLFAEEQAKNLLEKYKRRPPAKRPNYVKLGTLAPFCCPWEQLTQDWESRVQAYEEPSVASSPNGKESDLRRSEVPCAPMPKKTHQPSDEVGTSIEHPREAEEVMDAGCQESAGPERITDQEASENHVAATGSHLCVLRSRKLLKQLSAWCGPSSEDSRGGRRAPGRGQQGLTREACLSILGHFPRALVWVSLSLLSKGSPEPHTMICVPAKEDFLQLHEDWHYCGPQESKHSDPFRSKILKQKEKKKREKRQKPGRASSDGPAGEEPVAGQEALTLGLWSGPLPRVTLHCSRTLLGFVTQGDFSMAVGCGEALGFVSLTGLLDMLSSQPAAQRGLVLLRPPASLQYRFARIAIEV
inactive: [1] -0.01 | [2] 0.028 | [3] -0.015 | [4] 0.029 | [5] -0.011 | [6] 0.022 | [7] 0.017 | [8] -0.016 | [9] 0 | [10] -0.01 | [11] -0.024 | [12] 0 | [13] 0.001 | [14] 0.029 | [15] -0.006 | [16] 0.013 | [17] -0.03 | [18] 0.003 | [19] 0.008
active: [20] -0.271

PSMD8 (UniProt P48556)
inactive: [1] -0.045 | [2] -0.096 | [3] -0.046 | [4] 0.023 | [5] -0.027 | [6] -0.031 | [7] 0.036 | [8] 0.039 | [9] 0.055 | [10] -0.031 | [11] -0.058 | [12] -0.033 | [13] 0.076 | [14] -0.012 | [15] 0.022 | [16] 0.016 | [17] -0.194 | [18] 0.031 | [19] 0.051 | [20] -0.014

QRSL1 (UniProt Q9H0R6)
Sequence of UniProt Q9H0R6 (Q9H0R6 whole entry, looked up): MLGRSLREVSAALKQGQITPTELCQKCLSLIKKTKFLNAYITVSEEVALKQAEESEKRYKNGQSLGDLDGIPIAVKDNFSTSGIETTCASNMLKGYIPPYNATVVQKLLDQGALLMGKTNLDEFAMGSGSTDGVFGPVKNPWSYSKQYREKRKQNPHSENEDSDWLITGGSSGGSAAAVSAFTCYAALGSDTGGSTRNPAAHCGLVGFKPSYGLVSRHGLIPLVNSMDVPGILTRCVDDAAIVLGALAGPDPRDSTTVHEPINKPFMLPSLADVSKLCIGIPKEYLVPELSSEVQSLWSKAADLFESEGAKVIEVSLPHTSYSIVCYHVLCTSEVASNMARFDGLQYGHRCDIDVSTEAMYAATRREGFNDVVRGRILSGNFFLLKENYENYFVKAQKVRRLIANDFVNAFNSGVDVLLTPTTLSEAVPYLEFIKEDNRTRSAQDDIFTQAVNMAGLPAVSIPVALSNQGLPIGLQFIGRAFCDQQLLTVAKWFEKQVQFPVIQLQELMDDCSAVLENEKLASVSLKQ
inactive: [1] 0.024 | [2] 0.052 | [3] 0.118 | [4] -0.002 | [5] 0.06 | [6] -0.023 | [7] 0.071 | [8] -0.032 | [9] 0.017 | [10] -0.116 | [11] 0.016 | [12] 0.023 | [13] -0.025 | [14] 0.001 | [15] -0.071 | [17] -0.003 | [18] -0.087 | [19] 0.041 | [20] 0.025
active: [16] -0.231

PBK (UniProt Q96KB5)
Sequence of UniProt Q96KB5 (Q96KB5 whole entry, looked up): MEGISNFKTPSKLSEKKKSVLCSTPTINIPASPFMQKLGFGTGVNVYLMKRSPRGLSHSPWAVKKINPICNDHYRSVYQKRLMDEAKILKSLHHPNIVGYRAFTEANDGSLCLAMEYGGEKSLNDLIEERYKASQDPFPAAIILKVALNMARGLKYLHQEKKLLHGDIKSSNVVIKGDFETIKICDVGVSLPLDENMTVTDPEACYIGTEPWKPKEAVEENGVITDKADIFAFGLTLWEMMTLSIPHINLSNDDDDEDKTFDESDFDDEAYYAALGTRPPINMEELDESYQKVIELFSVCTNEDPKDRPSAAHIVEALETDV
inactive: [1] 0.103 | [2] 0.117 | [3] -0.054 | [4] -0.037 | [5] 0.083 | [6] 0.028 | [7] 0.067 | [8] 0.016 | [9] -0.052 | [10] -0.105 | [11] -0.142 | [12] -0.059 | [13] 0 | [14] 0.111 | [15] -0.144 | [16] -0.286 | [17] 0.06 | [18] 0.071 | [19] -0.011 | [20] -0.08

PRG4 (UniProt Q92954)
inactive: [1] 0.002 | [2] -0.109 | [3] 0.011 | [4] -0.085 | [5] 0.15 | [6] 0.024 | [7] -0.139 | [8] -0.171 | [9] -0.143 | [10] 0.031 | [11] -0.072 | [12] -0.005 | [13] 0 | [14] 0.011 | [15] 0.059 | [16] 0.29 | [17] 0.054 | [18] -0.068 | [19] 0.039 | [20] -0.127
